# Luc counter – Counterscreen for Luciferase (Kinase-Glo TM) Inhibition; Luciferin 4-monooxygenase (Photuris pensylvanica), Q27757; hit rate 0.28% among 200,000; AID 1379, 2008; Kinase-Glo luciferase, ATP luminescence, 8 min; Potency, µM (highest dose often 38.3 µM), for the others: top-dose activity change, negative = inhibition, hits mostly inhibitors; also: nearly all actives have a fitted effect of over 60% in size
#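 Luminescence was the read-out, taken after 8-minute incubation at ambient temperature. Luciferase turned over luciferin with 10 uM ATP in imidazole pH 7.2 buffer containing KCl, MgCl2, Tween 20 and BSA.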
# IMPase Li cell – qHTS Assay for Identifying the Cell-Membrane Permeable IMPase Inhibitors: Potentiation with Lithium; Potency, µM (series often up to 59.4 µM), for inactives: at the highest dose activity, negative = IMPase inhibition, hits mostly inhibitors; AID 1457, 2008; CHO-M1 cells, IP1 TR-FRET (IP-One), carbachol + lithium; hit rate 0.35% among 210,000;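 also: IP1 builds up when IMPase is blocked and the TR-FRET signal falls; plate controls were basal vehicle for no effect and high inhibitor control for full effect; nearly all actives have a fitted effect of over 50% in size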
#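 Test compounds were applied to CHO-M1 cells previously cultured for 16–30 h at 2000 per well. A small lithium amount accompanied them; after 30 min at 37C, IP1 was quantified by TR-FRET.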
# LMNA splice mod – qHTS Assay for Modulators of Lamin A Splicing; HeLa LMNA splicing GFP/RFP minigene ratio, 48 h; Potency, µM (highest dose often 46.1 µM), inactives show at the top dose ratio change, negative = inhibition, most hits filed as inhibitors; hit rate 0.01% among 200,000; active = well fitted inhibition curve with a large enough effect in the signal ratio, with a control signal flat, not every such curve was filed as active; inconclusive = small, poorly fitted or top-dose-only effect, or effect the other way, or a change in a side signal; the % refers to the signal ratio
#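 S3 HeLa cells stably expressing lamin A-EGFP splicing minigene plus DsRed2, 600 cells/well, 48 h compound exposure at 37C. Laser-scanning cytometry; analysed as GFP (500-530 nm)/RFP (575-640 nm) total intensity ratio; 0.5% DMSO vehicle.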
# ALDH1A1 block – qHTS Assay for Inhibitors of Aldehyde Dehydrogenase 1 (ALDH1A1); Aldehyde dehydrogenase 1A1 (Homo sapiens), P00352; Potency, µM (titrated, usually from 75.3 µM), inactives show at the highest dose activity, negative = inhibition, most hits filed as inhibitors; Purified ALDH1A1, NADH fluorescence, propionaldehyde substrate; hit rate 7.3% among 220,000; AID 1030, 2008; active = well fitted inhibition curve with a large enough effect, not every such curve was filed as active; inconclusive = small, poorly fitted or top-dose-only effect, or another doubt; inactive = no such curve, though single readings can be large or run the other way;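 also: plate controls were no enzyme wells and a reference inhibitor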
# Target sequence (P00352 whole entry, looked up): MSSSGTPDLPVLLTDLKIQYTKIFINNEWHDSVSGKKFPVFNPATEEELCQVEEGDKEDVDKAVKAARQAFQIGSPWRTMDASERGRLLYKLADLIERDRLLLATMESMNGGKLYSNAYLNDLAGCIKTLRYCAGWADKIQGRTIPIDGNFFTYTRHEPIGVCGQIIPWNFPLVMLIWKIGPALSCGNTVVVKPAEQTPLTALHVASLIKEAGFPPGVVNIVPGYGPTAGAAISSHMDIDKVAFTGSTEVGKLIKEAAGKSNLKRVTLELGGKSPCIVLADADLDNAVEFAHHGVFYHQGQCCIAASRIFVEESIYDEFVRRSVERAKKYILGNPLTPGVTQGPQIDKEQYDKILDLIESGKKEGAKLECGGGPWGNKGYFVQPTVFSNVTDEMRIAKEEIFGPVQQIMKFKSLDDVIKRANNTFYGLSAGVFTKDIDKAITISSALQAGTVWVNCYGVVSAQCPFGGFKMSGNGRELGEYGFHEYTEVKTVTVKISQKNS
# HPGD block – qHTS Assay for Inhibitors of HPGD (15-Hydroxyprostaglandin Dehydrogenase); 15-hydroxyprostaglandin dehydrogenase [NAD(+)] (Homo sapiens), P15428; purified HPGD, NADH fluorescence kinetic, PGE2 substrate; Potency, µM, for the others: at the highest dose activity change, negative = inhibition, usual class: inhibitors; hit rate 4.3% among 150,000; AID 894, 2007; active = well fitted inhibition curve with a large enough effect, not every such curve was filed as active; inconclusive = small, poorly fitted or top-dose-only effect, or another doubt; inactive = no such curve, though single readings can be large or run the other way
# Target sequence (P15428 whole entry, looked up): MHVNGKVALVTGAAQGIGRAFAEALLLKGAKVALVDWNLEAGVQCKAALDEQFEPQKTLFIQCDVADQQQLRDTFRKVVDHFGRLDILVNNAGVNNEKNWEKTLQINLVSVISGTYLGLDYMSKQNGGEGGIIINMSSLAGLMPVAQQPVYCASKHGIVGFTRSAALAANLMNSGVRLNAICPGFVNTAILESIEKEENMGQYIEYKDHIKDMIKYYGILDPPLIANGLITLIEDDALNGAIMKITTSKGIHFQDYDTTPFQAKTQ
#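 20 nM HPGD preincubated 15 min at room temperature with compound in 50 mM Tris-HCl pH 8, 0.01% Tween 20. Started with 1 mM NAD+ and 30 uM prostaglandin E2; NADH fluorescence (360/450 nm) read 5 times over 30-s intervals, last minus first.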
# Numbers without * were called inactive; ? = inconclusive; · = not tested or not shown; [ ] = dose if it differs, or a comment. Sampled rows, rich in hits. Any-hit rate of the full collection: about 9%. Unless noted, calls follow the shape of the dose curve; as a rule, active = well fitted curve in the direction sought with a large enough effect; inconclusive = small, poorly fitted or top-dose-only effect, or another doubt; inactive = no such curve, though single readings can be large; an effect the other way counts as inactive or inconclusive. Unless noted, % is scaled to controls: 0 for no effect and ±100 for the full control effect; potency is read from the fitted curve at half-maximal effect.
SMILES,Luc counter,IMPase Li cell,LMNA splice mod,ALDH1A1 block,HPGD block
Cc1ccc(Cn2c(CO)cnc2SCC(=O)NCc2ccccc2Cl)cc1,·,·,7.7%[46 µM],·,·
CCOC(=O)c1c(NC(=S)Nc2ccc(OC)cc2)sc2c1CCC2,-2.0%,6.8%,-9.9%,?,-21.1%
NS(=O)(=O)c1ccc(CCNC(=O)CSc2nc3ccccc3c(=O)n2CCN2CCOCC2)cc1,-3.2%,-9.4%,·,-12.3%,·
Cc1ccc2nc3c(cc(C#N)c(=N)n3Cc3cccnc3)c(=O)n2c1,-0.6%,-0.9%,·,0.0%,·
COC(=O)c1c(NC(=O)c2ccco2)sc(C(=O)N2CCCC2)c1C,10.7%,-11.1%[38.3 µM],-3.3%,14.1µM*,17.8µM*
O=C(CSc1ccc(F)cc1)Nc1ccccc1Br,5.4%,24.9%,·,2.4%,·
C/C(=N/NC(=O)c1cc(-c2ccc(Br)s2)[nH]n1)c1ccco1,0.3%,2.4%,·,-11.2%,·
CC(C)(C)OC(=O)N[C@@H](Cc1ccccc1)c1nnc(S(=O)(=O)Cc2ccccc2)o1,1.0%,30.8%[38.3 µM],?,?,3.55µM*
CC1=C(C(=O)Nc2ccccc2)C(c2cccs2)n2nnnc2N1 (stereo not drawn),4.6%,24.6%[38.3 µM],-11.4%,11.2µM*,-7.8%
CN1CCN(c2ccccc2NC(=O)c2ccc(N3CCCCC3)c([N+](=O)[O-])c2)CC1,-4.3%,19.3%,·,22.4µM*,·
c1cc2c(cc1Nc1nc(-c3ccc4c(c3)OCO4)cs1)OCCO2,-2.2%,12.0%[38.3 µM],-11.3%,17.8µM*,-17.1%
CCCCNC(=O)CSc1nc2cc3c(cc2c(=O)n1CCCCCC(=O)NCc1ccc(OC)cc1)OCO3,·,·,-8.6%[46 µM],·,·
COc1cccc(Cn2c(=O)cnc3cnc(Nc4cccc(OC)c4)nc32)c1,·,14.3%,?,-9.5%,·
CCOC(=O)c1ccc(N2C(=O)CC(NC3CCN(C(=O)c4ccc(F)cc4)CC3)C2=O)cc1 (stereo not drawn),-1.2%,0.4%,-3.6%,14.1µM*,-7.2%
COc1ccc2[nH]c(=O)c(C(c3nnnn3C(C)(C)C)N(Cc3ccco3)CC3CCCO3)cc2c1 (stereo not drawn),-3.6%,15.8µM*,21.3%,?,?
COc1ccc(C=O)cc1OS(=O)(=O)c1ccccc1[N+](=O)[O-],1.8%,-5.2%,2.4%,-6.7%,20µM*
O=C(Nc1nc2c(s1)CN(Cc1ccccc1)CC2)c1c(F)cccc1F,-0.3%,0.6%,-5.0%[46 µM],18.9µM*,·
Cc1ccc(-c2nc3ccccc3[nH]2)cc1NC(=O)/C=C/c1ccco1,-7.1%,2.6%[38.3 µM],13.3%,12.6µM*,-19.0%
O=C(O/N=C1\C(=O)N(c2ccccc2)c2ccccc21)C1CC1,0.1%,2.3%,?,-3.6%,·
COc1ccc(-c2cc(OC)c3c(C)oc(C)c3c(=O)c2)cc1OC,-2.6%,15.3%[38.3 µM],?,11.2µM*,28.2µM*
COc1ccc(N2C(=O)CC(Cc3ccccc3)C2=O)cc1 (stereo not drawn),22.9%,-0.5%[38.3 µM],-3.6%,11.5%,-3.4%
O=C(NC(=S)Nc1ccccc1)c1ccc(-c2ccccc2)cc1,1.1%,-2.5%,-3.4%,?,-14.7%
CSCCC(NC(=O)c1ccc(C(C)(C)C)cc1)C(=O)O (stereo not drawn),0.4%,-3.8%,-8.2%[46 µM],2.0%,·
O=C(NCCc1ccc(Cl)cc1)C1CCN(C(=O)c2sccc2-n2cccc2)CC1,2.2%,28.1%[38.3 µM],-21.9%,0.501µM*,-0.3%
CC1CCN(C(=O)C2CCN(S(=O)(=O)c3cccc4nonc34)CC2)CC1,-2.4%,7.1%[38.3 µM],-1.3%,?,15.8µM*
SMILES,Luc counter,IMPase Li cell,LMNA splice mod,ALDH1A1 block,HPGD block
CCOC(=O)C1=C(C)N=c2s/c(=C/c3ccco3)c(=O)n2C1c1cccc(OC)c1 (stereo not drawn),0.9%,10.4%[38.3 µM],2.2%,3.55µM*,14.1µM*
CC(Oc1ccccc1)C(=O)Nc1nc2c(s1)C(=O)CC(C)(C)C2 (stereo not drawn),-5.5%,-13.7%[38.3 µM],18.1%,14.1µM*,-23.6%
O=C(NC1CCCCCC1)c1cc2n(n1)C(C(F)(F)F)CC(c1ccco1)N2 (stereo not drawn),1.6%,-4.6%[38.3 µM],-3.8%,-9.4%,-8.7%
O=C1OC(c2ccccc2)=N/C1=C\N1CCCCC1,-4.8%,-4.4%[38.3 µM],-12.0%,-16.2%,-28.1%
Cc1sc(NC(=O)c2cc(-c3ccc(Cl)cc3)nc3ccccc23)c(C(N)=O)c1C,-0.5%,-0.4%[38.3 µM],?,25.1µM*,12.6µM*
O=C(NNC(=S)NC(=O)c1ccccc1[N+](=O)[O-])c1ccccc1[N+](=O)[O-],-1.2%,21.7%[38.3 µM],3.7%,-11.1%,-7.7%
NC(=O)NC(=O)[C@H]1CCCC[C@@H]1C(=O)O,-0.8%[7.66 µM],5.9%,·,4.5%[13.5 µM],-7.4%
Cc1ccc(-n2c(C)cc(/C=N/Nc3ccc([N+](=O)[O-])cn3)c2C)cc1,-6.3%,6.5%[38.3 µM],8.9%,10µM*,-4.9%
CC(C)C[C@@H](CC(=O)N[C@@H](CCC(=O)O)CC(=O)O)NC(=O)[C@@H]1CNCC[C@H]1NC(=O)C[C@H](CCCN)NC(=O)C[C@H](Cc1c[nH]c2ccccc12)NC(=O)[C@@H]1CCCC[C@H]1N,3.5%,8.9%,·,-1.0%,-6.0%
COC(=O)CSc1nc2ccc(NC(=O)CSc3nnnn3Cc3ccccc3)cc2s1,-2.3%,20.7%[38.3 µM],-3.1%,4.47µM*,?
Cc1ccc(S(=O)(=O)Nc2ccccn2)cc1[N+](=O)[O-],2.8%,2.6%,-3.6%[46 µM],-40.6%,·
O=C(c1ccc2c(c1)OCCO2)N1CCN(Cc2ccccc2)CC1,0.4%,-3.1%[38.3 µM],-26.4%,?,-4.6%
Cc1ccc(CN2C(=O)C(C)Oc3ccccc32)cc1 (stereo not drawn),0.2%,11.7%,4.7%[46 µM],7.2%,·
Nc1ncnc2c1ncn2[C@@H]1O[C@H](COP(=O)(O)OP(=O)(O)O)[C@@H](O)[C@H]1O,5.01µM*,?,·,0.6%,-3.8%
Cc1ccccc1C(=O)NCc1nnc(SCC(=O)N2CCN(c3ccccc3)CC2)n1C,-0.9%,17.5%[38.3 µM],-7.2%,10µM*,-0.2%
COc1ccc(S(=O)(=O)NC2CCCC2)c(Cl)c1Cl,-5.6%,10.1%[38.3 µM],4.5%,?,-12.9%
COc1cc(Cl)c(C)cc1NC(=O)c1ccc(S(C)(=O)=O)cc1,-3.7%,2.8%,-11.1%[46 µM],5.0%,·
Cc1cccc(C(=O)N2CCc3cc(CNS(=O)(=O)c4ccc(F)c(Cl)c4)ccc32)c1,·,·,11.6%[46 µM],·,·
O=C1c2oc3ccccc3c(=O)c2C(c2cccc(F)c2)N1CCCO (stereo not drawn),-5.8%,-13.3%[38.3 µM],-2.1%,14.1µM*,1.4%
O=C(Nc1nc2c(s1)CCCC2)c1cccs1,?,13.2%[38.3 µM],-17.1%,-4.7%,-25.5%
S=c1[nH]nc(-c2cccnc2)n1/N=C/c1ccc(Br)s1,0.0%,0.3%,2.7%,?,15.8µM*
CC1(C)Cc2nc3sc4c(OCc5ccccc5)ncnc4c3cc2CO1,-1.2%,6.5%[38.3 µM],4.8%,?,-10.5%
CCOC(=O)c1c(C)oc2nc(C)nc(NCCCN3CCN(c4ccc(F)cc4)CC3)c12,·,·,-10.9%[46 µM],·,·
O=C(NCc1ccco1)c1ccc(Cn2c(SCc3ccccc3)nc3cccnc32)cc1,·,·,13.0%[46 µM],·,·
COc1ccc(NC(=O)CSc2nnnn2Cc2ccccc2)cc1,-9.1%,2.3%,·,?,·
CCOC(=O)c1sc(NCC2CCCO2)nc1C (stereo not drawn),1.6%,31.7%[38.3 µM],-4.7%,-4.2%,12.6µM*
O=C(NC(=S)NCc1ccccc1)c1ccccc1F,-2.5%,-6.4%[38.3 µM],-4.5%,31.6µM*,-24.6%

# Assay outcomes deposited in PubChem BioAssay by National Center for Advancing Translational Sciences (NCATS).
